# Reference: the supplement of paper PMC10849652
# Targets with a hit are over-represented here; the source holds about 7,900 in all. About 0.6% of all pairs of compound and target were hits. Unmarked numbers belong to inactive results.
# Key:
# Test in all cases: log2 fold change, soluble protein after heating vs DMSO (PISA); higher = thermal stabilisation; K562 cells, 10 uM, 30 min; active = over 0.2 and 3.5 SD of the protein, either way, in both replicates (recomputed)
# erlotinib = compound: C#Cc1cccc(Nc2ncnc3cc(OCCOC)c(OCCOC)cc23)c1 [erlotinib]
# Summary of the method: (§1)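 K562 cells at 2×10^6 cells/mL were treated with 10 μM compound for 30 min. Aliquots were heated for 3 min across 48°C-58°C, pooled, and extracted in PBS with 0.5% NP-40 at 4°C; soluble protein was the supernatant after 21,000xg for 90 min. Soluble protein was quantified by TMTpro 16plex LC-MS/MS with channel sums equalised, and reported as log2 fold change in thermal stability against DMSO controls, with values from duplicates.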
# [1] = compound: C/C(=N\NC(=O)C1=CC(=CC=C1)S(=O)(=O)N2CCOCC2)/C3=C(C=CC(=C3)Cl)O
# Summary of the method: as §1
# [2] = compound: C1=CC(=C(C=C1Cl)C2=NC3=NC=CN=C3C(=N2)NC4=CC=NC=C4)F
# Summary of the method: as §1
# [3] = compound: C1=CC(=CC=C1C2=NC3=C(N2)C=C(C=C3)C(=O)N)OC4=CC=C(C=C4)Cl
# Summary of the method: as §1
# [4] = compound: C1=CC2=C(C=CC(=C2)/C=C\3/C(=O)NC(=NCC4=CC=CS4)S3)N=C1
# Summary of the method: as §1
# [5] = compound: C1=CC2=NC=CN=C2C=C1/C=C/3\C(=O)NC(=O)S3
# Summary of the method: as §1
# [6] = compound: C1=CC=C(C=C1)C2=NC(=C(N2)C3=CC=NC=C3)C4=CC(=C(C=C4)Cl)O
# Summary of the method: as §1
# [7] = compound: C1=CC=C2C(=C1)C3=NNC4=CC=CC(=C43)C2=O
# Summary of the method: as §1
# [8] = compound: C1CCN(C1)C(=O)NC2=CC=CC(=C2)NC3=NC=C(C(=N3)NCCC4=CN=CN4)Br
# Summary of the method: as §1
# [9] = compound: C1CN(CCC1(CC2=CC=C(C=C2)Cl)N)C3=NC=NC4=C3C=CN4
# Summary of the method: as §1
# Chain of UniProt Q9UJY4 (Q9UJY4 whole entry, looked up): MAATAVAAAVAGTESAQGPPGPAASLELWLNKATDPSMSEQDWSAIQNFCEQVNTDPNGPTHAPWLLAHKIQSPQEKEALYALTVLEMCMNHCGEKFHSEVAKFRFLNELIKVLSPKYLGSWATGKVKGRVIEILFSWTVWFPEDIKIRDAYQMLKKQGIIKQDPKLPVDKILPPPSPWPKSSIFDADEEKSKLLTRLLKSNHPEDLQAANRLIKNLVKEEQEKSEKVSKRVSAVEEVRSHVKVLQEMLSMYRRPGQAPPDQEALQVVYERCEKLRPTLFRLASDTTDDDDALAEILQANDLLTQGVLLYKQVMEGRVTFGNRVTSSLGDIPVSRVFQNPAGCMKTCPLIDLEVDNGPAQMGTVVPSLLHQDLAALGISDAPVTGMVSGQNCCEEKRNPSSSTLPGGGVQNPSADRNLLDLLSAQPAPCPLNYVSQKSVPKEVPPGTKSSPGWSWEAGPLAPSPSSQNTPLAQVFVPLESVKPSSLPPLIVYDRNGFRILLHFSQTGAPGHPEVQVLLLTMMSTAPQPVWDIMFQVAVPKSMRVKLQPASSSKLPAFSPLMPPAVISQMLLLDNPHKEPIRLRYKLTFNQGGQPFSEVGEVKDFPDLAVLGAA
# Chain of UniProt Q06546 (Q06546 whole entry, looked up): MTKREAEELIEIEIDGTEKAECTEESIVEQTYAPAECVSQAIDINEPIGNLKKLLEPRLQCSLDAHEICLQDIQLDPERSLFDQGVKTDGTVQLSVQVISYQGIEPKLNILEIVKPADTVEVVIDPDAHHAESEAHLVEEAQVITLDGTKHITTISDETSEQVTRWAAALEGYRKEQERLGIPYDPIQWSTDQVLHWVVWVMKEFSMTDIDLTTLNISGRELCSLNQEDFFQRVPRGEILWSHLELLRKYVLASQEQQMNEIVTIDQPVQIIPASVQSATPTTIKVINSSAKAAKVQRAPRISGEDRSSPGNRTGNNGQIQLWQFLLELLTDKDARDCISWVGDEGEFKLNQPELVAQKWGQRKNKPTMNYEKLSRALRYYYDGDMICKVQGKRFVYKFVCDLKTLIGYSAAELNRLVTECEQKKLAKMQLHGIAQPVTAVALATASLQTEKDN
# Chain of UniProt Q14789 (Q14789 whole entry, looked up): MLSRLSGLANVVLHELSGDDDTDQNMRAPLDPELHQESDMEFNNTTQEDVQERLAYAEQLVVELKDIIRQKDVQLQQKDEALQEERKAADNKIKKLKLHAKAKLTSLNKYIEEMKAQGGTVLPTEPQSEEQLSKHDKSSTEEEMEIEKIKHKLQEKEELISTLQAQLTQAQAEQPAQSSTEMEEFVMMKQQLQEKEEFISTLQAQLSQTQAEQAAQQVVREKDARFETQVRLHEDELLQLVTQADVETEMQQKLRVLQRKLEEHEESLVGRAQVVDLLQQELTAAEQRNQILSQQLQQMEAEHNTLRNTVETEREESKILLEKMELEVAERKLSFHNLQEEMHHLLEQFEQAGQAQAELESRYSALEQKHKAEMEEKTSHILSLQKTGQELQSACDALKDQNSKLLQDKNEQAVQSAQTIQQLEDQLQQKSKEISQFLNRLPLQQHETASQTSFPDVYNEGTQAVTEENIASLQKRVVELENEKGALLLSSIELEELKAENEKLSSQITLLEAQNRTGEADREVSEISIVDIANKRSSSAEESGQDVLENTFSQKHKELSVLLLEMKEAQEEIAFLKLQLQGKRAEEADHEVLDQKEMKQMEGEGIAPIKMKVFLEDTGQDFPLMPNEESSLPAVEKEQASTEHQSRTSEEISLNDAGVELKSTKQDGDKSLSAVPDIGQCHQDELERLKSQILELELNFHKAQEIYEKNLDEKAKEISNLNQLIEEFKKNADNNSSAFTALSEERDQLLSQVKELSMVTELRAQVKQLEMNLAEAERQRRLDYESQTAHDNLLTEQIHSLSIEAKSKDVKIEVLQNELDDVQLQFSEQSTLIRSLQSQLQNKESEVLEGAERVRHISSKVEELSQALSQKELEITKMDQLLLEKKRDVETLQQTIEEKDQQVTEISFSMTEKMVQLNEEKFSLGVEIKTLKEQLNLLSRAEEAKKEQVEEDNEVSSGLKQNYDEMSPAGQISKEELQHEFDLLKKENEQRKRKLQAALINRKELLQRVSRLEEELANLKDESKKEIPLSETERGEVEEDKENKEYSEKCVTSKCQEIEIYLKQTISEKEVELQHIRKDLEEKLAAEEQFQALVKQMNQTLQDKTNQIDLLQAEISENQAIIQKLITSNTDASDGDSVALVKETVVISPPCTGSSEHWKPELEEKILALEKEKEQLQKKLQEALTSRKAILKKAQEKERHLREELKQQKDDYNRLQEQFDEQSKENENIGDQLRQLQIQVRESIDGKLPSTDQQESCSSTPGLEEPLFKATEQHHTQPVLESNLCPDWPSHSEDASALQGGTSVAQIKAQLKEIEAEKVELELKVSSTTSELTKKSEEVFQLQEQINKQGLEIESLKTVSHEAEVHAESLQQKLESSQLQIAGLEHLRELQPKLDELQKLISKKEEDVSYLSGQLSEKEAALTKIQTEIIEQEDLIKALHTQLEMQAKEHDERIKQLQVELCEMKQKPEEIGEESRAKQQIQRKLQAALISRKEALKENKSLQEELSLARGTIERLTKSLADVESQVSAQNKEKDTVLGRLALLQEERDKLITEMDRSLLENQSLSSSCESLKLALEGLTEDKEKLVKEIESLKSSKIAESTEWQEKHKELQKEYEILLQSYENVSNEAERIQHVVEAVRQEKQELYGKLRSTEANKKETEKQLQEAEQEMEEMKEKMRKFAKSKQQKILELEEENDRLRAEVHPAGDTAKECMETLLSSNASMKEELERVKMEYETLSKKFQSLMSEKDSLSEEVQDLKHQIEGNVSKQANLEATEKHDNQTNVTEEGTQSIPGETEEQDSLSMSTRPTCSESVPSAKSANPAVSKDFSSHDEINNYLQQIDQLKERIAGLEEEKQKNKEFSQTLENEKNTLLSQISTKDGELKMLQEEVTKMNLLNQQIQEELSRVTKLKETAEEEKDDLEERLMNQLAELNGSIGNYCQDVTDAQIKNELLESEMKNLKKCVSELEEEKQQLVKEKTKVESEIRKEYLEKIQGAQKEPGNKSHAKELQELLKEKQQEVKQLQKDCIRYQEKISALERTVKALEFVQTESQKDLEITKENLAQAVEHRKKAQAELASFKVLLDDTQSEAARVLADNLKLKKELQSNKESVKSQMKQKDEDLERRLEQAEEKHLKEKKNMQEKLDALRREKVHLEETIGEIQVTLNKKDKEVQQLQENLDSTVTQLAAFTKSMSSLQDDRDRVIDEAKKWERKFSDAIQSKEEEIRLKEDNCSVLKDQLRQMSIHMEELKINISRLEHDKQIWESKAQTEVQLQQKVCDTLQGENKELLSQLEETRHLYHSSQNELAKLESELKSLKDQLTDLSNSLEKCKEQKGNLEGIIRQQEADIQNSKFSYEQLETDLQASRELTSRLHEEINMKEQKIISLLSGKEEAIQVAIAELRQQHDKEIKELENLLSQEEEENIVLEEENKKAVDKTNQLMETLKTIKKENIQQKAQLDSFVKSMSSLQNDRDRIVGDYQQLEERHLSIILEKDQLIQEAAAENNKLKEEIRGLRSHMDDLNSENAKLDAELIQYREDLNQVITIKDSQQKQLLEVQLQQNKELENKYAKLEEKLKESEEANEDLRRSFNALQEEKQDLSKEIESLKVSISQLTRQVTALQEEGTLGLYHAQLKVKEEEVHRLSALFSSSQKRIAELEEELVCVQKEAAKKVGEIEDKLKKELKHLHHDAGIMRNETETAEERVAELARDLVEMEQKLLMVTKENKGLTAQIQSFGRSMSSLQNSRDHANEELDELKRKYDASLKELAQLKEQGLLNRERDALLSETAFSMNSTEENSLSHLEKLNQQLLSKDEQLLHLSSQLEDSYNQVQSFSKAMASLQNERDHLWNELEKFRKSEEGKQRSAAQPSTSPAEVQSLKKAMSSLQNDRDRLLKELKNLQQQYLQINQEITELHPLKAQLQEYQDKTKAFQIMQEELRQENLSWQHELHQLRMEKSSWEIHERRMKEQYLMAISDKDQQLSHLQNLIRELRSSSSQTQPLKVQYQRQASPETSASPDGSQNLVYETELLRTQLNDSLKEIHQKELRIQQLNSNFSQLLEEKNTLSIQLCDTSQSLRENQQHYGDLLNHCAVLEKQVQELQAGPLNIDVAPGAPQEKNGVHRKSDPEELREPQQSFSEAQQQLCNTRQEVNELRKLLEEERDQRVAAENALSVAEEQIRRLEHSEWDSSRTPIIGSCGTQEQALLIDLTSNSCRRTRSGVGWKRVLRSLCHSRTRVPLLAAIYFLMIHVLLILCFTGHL
# Chain of UniProt P29083 (P29083 whole entry, looked up): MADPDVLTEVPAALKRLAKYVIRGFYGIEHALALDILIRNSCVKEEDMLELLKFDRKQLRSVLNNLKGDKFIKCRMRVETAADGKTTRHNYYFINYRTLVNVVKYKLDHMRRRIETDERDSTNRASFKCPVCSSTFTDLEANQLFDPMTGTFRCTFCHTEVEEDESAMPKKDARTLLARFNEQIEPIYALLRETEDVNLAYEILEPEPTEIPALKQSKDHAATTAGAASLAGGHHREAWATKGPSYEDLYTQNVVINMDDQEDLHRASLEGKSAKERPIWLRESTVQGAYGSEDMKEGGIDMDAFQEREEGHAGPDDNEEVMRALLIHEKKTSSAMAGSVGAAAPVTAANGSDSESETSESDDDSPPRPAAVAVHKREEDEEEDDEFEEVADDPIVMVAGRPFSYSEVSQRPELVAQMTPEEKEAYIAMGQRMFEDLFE
# Chain of UniProt Q9H6D7 (Q9H6D7 whole entry, looked up): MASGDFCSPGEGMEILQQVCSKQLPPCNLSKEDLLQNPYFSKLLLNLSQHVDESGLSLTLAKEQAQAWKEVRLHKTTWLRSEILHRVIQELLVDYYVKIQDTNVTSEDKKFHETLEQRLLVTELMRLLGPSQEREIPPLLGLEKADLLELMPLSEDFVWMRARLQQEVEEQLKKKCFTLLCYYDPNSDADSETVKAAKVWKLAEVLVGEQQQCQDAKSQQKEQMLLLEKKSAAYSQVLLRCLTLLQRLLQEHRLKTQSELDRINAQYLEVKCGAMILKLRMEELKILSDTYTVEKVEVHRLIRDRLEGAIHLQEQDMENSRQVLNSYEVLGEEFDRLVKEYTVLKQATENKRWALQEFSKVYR
Target,log2 fold change (erlotinib),log2 fold change [1],log2 fold change [2],log2 fold change [3],log2 fold change [4],log2 fold change [5],log2 fold change [6],log2 fold change [7],log2 fold change [8],log2 fold change [9]
HS1BP3 (UniProt Q53T59),0.008,0.042,0,-0.073,0.147,-0.008,-0.032,-0.03,–,–
FHOD1 (UniProt Q9Y613),-0.002,-0.259,-0.337,-0.059,0.059,0.146,-0.034,-0.007,–,–
HEXB (UniProt P07686),-0.004,0.002,0.01,0.003,-0.002,0.017,0.017,-0.01,0.008,0.026
HMOX2 (UniProt P30519),0.065,0.057,0.039,-0.038,0.024,-0.023,0.03,0.032,-0.04,0.016
GTF2B (UniProt Q00403),0.069,0.136,0.048,-0.035,0.149,0.027,-0.033,0.01,-0.065,-0.046
IDH3A (UniProt P50213),0.021,0.034,0.1,0.023,0.021,0.017,-0.03,0.024,-0.009,0.028
HIST2H2BF isoform 2 (UniProt Q5QNW6),0.013,-0.161,-0.433,0.046,0.048,0.223,-0.057,-0.083,0.191,-0.373
IFRD2 isoform 2 (UniProt Q12894),0.204,-0.109,0.003,0.084,0.048,0.082,-0.051,0.118,0.302,0.04
GSTO1 (UniProt P78417),-0.009,0.007,0.065,-0.001,0.006,0.278 (active),0.095,0.031,-0.005,0.008
HAUS4 (UniProt Q9H6D7),-0.112,0.097,0.041,-0.095,0.018,-0.065,-0.085,-0.087,-0.001,0.001
GGA2 (UniProt Q9UJY4),0.036,-0.041,-0.151,0.003,0.063,0.033,-0.053,-0.013,0.025,-0.016
FYB1 isoform 3 (UniProt O15117),0.019,0.032,-0.02,-0.01,0.057,0.006,0.014,-0.08,-0.041,0
GUSB (UniProt P08236),0.09,-0.099,-0.063,0.165,-0.095,0.032,0.009,0.052,0.033,-0.002
FBXO6 (UniProt Q9NRD1),-0.069,0.046,0.075,0.007,0.048,0.007,0.021,0.002,-0.031,0
FANCD2 isoform 1 (UniProt Q9BXW9),0.077,0.075,-0.003,0.012,0.145,0.02,0,-0.012,-0.008,0.02
GMEB2 (UniProt Q9UKD1),0.003,0.039,0.168,0.004,-0.009,0.047,-0.022,-0.117,-0.105,0.024
IGF2BP2 (UniProt Q9Y6M1),-0.013,-0.083,-0.255,-0.015,0.158,0.014,0.007,0.075,0.057,0.075
GNL1 (UniProt P36915),0.044,0.046,0.048,-0.028,0.037,-0.004,0.074,0,0.035,-0.055
GOLGB1 isoform 2 (UniProt Q14789),-0.152,-0.045,-0.312 (active),-0.055,0.099,0.071,-0.049,-0.059,-0.059,-0.08
HAX1 (UniProt O00165),0.07,-0.006,-0.024,-0.014,0.087,0.008,0.06,0.156,0.027,-0.078
HLTF (UniProt Q14527),-0.005,0.018,0.068,0.039,0.034,-0.067,-0.009,0.044,-0.016,-0.011
HNRNPF (UniProt P52597),0.02,0.126,-0.036,-0.034,-0.098,0.017,0.079,0.003,-0.044,-0.044
GTF2E1 (UniProt P29083),0.067,0.145,0.046,-0.002,0.094,0.007,0.025,0.039,-0.076,0.017
HDAC2 (UniProt Q92769),0.757 (active),0.013,-0.02,-0.012,0.006,0.002,-0.011,-0.011,-0.025,0.023
GNAS (UniProt Q5JWF2),0.001,0.042,-0.032,0.043,0.026,0.021,0.02,0.011,-0.011,0.043
FUBP3 (UniProt Q96I24),-0.059,0.007,0.084,0.019,-0.014,0.069,-0.017,0.002,0.009,0.036
HDAC6 (UniProt Q9UBN7),0.43 (active),0.033,-0.007,-0.007,0.041,-0.164,0.033,0.07,-0.043,0.115
GABPA (UniProt Q06546),0.07,0.121,0.014,-0.042,0.083,-0.055,0.049,0.025,-0.028,0.011
HECTD1 (UniProt Q9ULT8),0.009,0.127,-0.031,-0.003,0.025,0.087,-0.038,-0.035,-0.076,-0.204
HEATR5B (UniProt Q9P2D3),-0.009,0.059,-0.128,0.025,-0.067,0.004,0.007,0.05,-0.026,0.043
